Laboratory results reported in PubChem BioAssay AID1159580 (chemical genetic matrix, 2015).
“And” between values parts separate entries of the source, which are not always exact repeats. Identical values can stand only once. The campaign covered roughly 5,500 compounds. About 2,000 (36%) were called active. Inconclusive results (about 18%) are left out. Rule as the data show it: active = normalized growth mostly below about 0.91 (no sharp cut-off); inconclusive = no clear call, values can overlap the other calls; inactive = mostly above about 0.92. The list shows a part of the results.

Assay: chemical genetic growth profiling, strain panel (AID 1159580);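 also: tested at 20 µM; growth read once vehicle control cultures reached saturation at 30 °C; 1 = growth at the plate median or of vehicle wells; lower values mean less growth of the strain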
Settings: S. cerevisiae deletion strains, growth OD

Measured: normalized growth

CCCCCCCCNC(C)C(O)c1ccc(SC(C)C)cc1 (stereo not drawn)
active: locus YAL021C, strain ccr4, stronger effect = lower value 0.0594 | locus YAL026C, strain drs2, stronger effect = lower value 0.0595 | locus YAL030W, strain snc1, stronger effect = lower value 0.0546 | locus YBL061C, strain skt5, stronger effect = lower value 0.0571 | locus YBR009C, strain hhf1, stronger effect = lower value 0.0563 | locus YBR021W, strain FUR4, stronger effect = lower value 0.0834 | locus YBR023C, strain chs3, stronger effect = lower value 0.0584 | locus YBR171W, strain sec66, stronger effect = lower value 0.0741 | locus YBR229C, strain ROT2, stronger effect = lower value 0.0441 | locus YBR231C, strain swc5, stronger effect = lower value 0.0585 | locus YBR279W, strain paf1, stronger effect = lower value 0.0682 | locus YCL011C, strain gbp2, stronger effect = lower value 0.055 | locus YCL016C, strain dcc1, stronger effect = lower value 0.0618 | locus YCL029C, strain bik1, stronger effect = lower value 0.0564 | locus YCL069W, strain vba3, stronger effect = lower value 0.0585 | locus YCR088W, strain abp1, stronger effect = lower value 0.0581 | locus YDL005C, strain med2, stronger effect = lower value 0.0745 | locus YDL035C, strain GPR1, stronger effect = lower value 0.0475 | locus YDL040C, strain nat1, stronger effect = lower value 0.0579 | locus YDL074C, strain BRE1, stronger effect = lower value 0.0735 | locus YDL101C, strain DUN1, stronger effect = lower value 0.0522 | locus YDL134C, strain PPH21, stronger effect = lower value 0.047 | locus YDL185W, strain tfp1, stronger effect = lower value 0.262 | locus YDL192W, strain arf1, stronger effect = lower value 0.0576 | locus YDR001C, strain nth1, stronger effect = lower value 0.06 | locus YDR069C, strain doa4, stronger effect = lower value 0.0584 | locus YDR101C, strain arx1, stronger effect = lower value 0.0541 | locus YDR137W, strain rgp1, stronger effect = lower value 0.0948 | locus YDR150W, strain NUM1, stronger effect = lower value 0.0542 | locus YDR159W, strain sac3, stronger effect = lower value 0.0734 | locus YDR162C, strain NBP2, stronger effect = lower value 0.0459 | locus YDR195W, strain ref2 0.0984 | locus YDR297W, strain sur2, stronger effect = lower value 0.0553 | locus YDR318W, strain mcm21, stronger effect = lower value 0.0585 | locus YDR334W, strain swr1, stronger effect = lower value 0.0597 | locus YDR335W, strain msn5, stronger effect = lower value 0.0583 | locus YDR388W, stronger effect = lower value 0.054 | locus YDR392W, strain spt3, stronger effect = lower value 0.0655 | locus YDR502C, strain sam2, stronger effect = lower value 0.056 | locus YEL003W, strain gim4, stronger effect = lower value 0.0594 | locus YEL037C, strain rad23, stronger effect = lower value 0.0554 | locus YEL061C, strain CIN8 (second series), stronger effect = lower value 0.0597 | locus YEL061C, strain CIN8, stronger effect = lower value 0.0482 | locus YER015W, strain faa2, stronger effect = lower value 0.0595 | locus YER016W, strain bim1, stronger effect = lower value 0.0591 | locus YER110C, stronger effect = lower value 0.0696 | locus YER111C, strain swi4, stronger effect = lower value 0.0814 | locus YER155C, strain BEM2 (second series), stronger effect = lower value 0.0808 | locus YER155C, strain BEM2, stronger effect = lower value 0.0577 | locus YER167W, strain BCK2, stronger effect = lower value 0.0469 | locus YFR010W, strain ubp6, stronger effect = lower value 0.0616 | locus YGL078C, strain dbp3, stronger effect = lower value 0.902 | locus YGL086W, strain mad1, stronger effect = lower value 0.0521 | locus YGL167C, strain pmr1, stronger effect = lower value 0.077 | locus YGL173C, strain kem1, stronger effect = lower value 0.0661 | locus YGL227W, strain vid30, stronger effect = lower value 0.06 | locus YGL240W, strain doc1, stronger effect = lower value 0.0665 | locus YGL248W, strain PDE1, stronger effect = lower value 0.0436 | locus YGL253W, strain hxk2, stronger effect = lower value 0.0517 | locus YGR135W, strain pre9, stronger effect = lower value 0.0567 | locus YGR252W, strain gcn5, stronger effect = lower value 0.109 | locus YHR013C, strain ard1, stronger effect = lower value 0.0967 | locus YHR027C, strain rpn1, stronger effect = lower value 0.0609 | locus YHR079C, strain IRE1 (second series), stronger effect = lower value 0.0545 | locus YHR094C, strain hxt1, stronger effect = lower value 0.0553 | locus YHR129C, strain ARP1, stronger effect = lower value 0.0538 | locus YHR142W, strain chs7, stronger effect = lower value 0.0639 | locus YHR200W, strain rpn10, stronger effect = lower value 0.0572 | locus YIL066C, strain RNR3, stronger effect = lower value 0.0459 | locus YIL073C, strain SPO22, stronger effect = lower value 0.102 | locus YIR030C, strain dcg1, stronger effect = lower value 0.0568 | locus YJL092W, strain hpr5, stronger effect = lower value 0.0567 | locus YJL095W, strain BCK1 (second series), stronger effect = lower value 0.0551 | locus YJL095W, strain BCK1, stronger effect = lower value 0.0554 and 0.787 | locus YJL115W, strain asf1, stronger effect = lower value 0.069 | locus YJL129C, strain trk1, stronger effect = lower value 0.0791 | locus YJL134W, strain LCB3, stronger effect = lower value 0.0468 | locus YJL154C, strain vps35, stronger effect = lower value 0.0585 | locus YJL164C, strain tpk1, stronger effect = lower value 0.0551 | locus YJL166W, strain qcr8, stronger effect = lower value 0.0569 | locus YJL168C, strain set2, stronger effect = lower value 0.0547 | locus YJL187C, strain SWE1 (second series), stronger effect = lower value 0.0448 | locus YJR043C, strain POL32, stronger effect = lower value 0.0599 | locus YJR075W, strain HOC1, stronger effect = lower value 0.0593
0.0483 (active) and 0.892 (inactive): locus YHR030C, strain SLT2, stronger effect = lower value
inactive: locus YHR079C, strain IRE1, stronger effect = lower value 0.911 | locus YIL125W, strain kgd1, stronger effect = lower value 1 | locus YJR066W, strain TOR1, stronger effect = lower value 0.885
